Among all 370,000 compounds or so, about 4,100 (1.1%) were called active.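 Rule for the calls: active = inhibition above the mean over all tested compounds plus 3 SD (cut at about 3.6% in these data); inactive = the rest.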 Only a selection was taken, and actives are over-represented in it overall.

This assay is described as follows: DAX1 (NR0B1) inhibitors on StAR promoter, primary screen, cell-based, luminescence, SF-1 (NR5A1), full-length DAX-1 (AID 652010).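 Note: 0% = DAX-1 cells with DMSO and 100% = cells lacking DAX-1 with DMSO.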 The following applies: HEK293T StAR-luciferase reporter, SF-1/DAX-1 repression relief; at 6.8 µM; stronger effect = higher value.
Consider `COc1ccc2c(c1)NP(=S)(c1ccccc1)N2` (stereo not given), for which the inhibition was 6.3% (active).
With `Cc1cc(C)c2c(c1)NP(=S)(c1ccccc1)N2` (stereo not given) the figure was 4.45% (active); with `C[C@]12CCC3C(CC[C@H]4[C@H](O)[C@H](O)CC[C@]34C)C1CCC2=O` (stereo not given in full), -0.89% (inactive); with `CCOc1cccc(=NC2CCCCC2)c2c(C)[nH]c(C)c12`, -0.76% (inactive).
The value for `Cc1nc2nc(C)c(CCC(=O)N3CCC4(CC3)OCCO4)c(C)n2n1` was 0.57% (inactive); that for `Cc1c(Oc2cc(NN3CCCCC3)c([N+](=O)[O-])cc2[N+](=O)[O-])cccc1[N+](=O)[O-]` was 0.11% (inactive).
With `COP(=O)(Sc1ccccc1)C(Cc1ccccc1)NC(=O)OCc1ccccc1` (stereo not given) the figure was -2.01% (inactive); with `CC(=O)N1CN2CN(C(C)=O)CC(C(=O)c3ccc(Br)cc3)(C2)C1`, 0.07% (inactive); with `c1cncc(CNC2=NCCC2)c1`, 0.16% (inactive).
On to `Cc1ccccc1CCC[C@@H](CC1CCCCC1)CN(C)C(=O)Oc1ccccc1`, for which the inhibition was -0.86% (inactive).

For the origin of these results see PubChem BioAssay AID652010 (The Scripps Research Institute Molecular Screening Center, 2013).
